Assay results taken from PubChem BioAssay.
A number with no mark means an inactive call. The rule behind the calls is not given here.

Biological target: Pantothenate synthetase (Mycobacterium tuberculosis (strain ATCC 25618 / H37Rv)) (UniProt P9WIL5)
Assay: Recombinant Mtb pantothenate synthetase (PanC) inhibitors, coupled enzyme, confirmatory (AID 375);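 note: 0% = full reaction with vehicle and 100% = no enzyme background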
Conditions: coupled enzyme assay; at 10 µM, stronger effect = higher value

Chain of Pantothenate synthetase (Mycobacterium tuberculosis (strain ATCC 25618 / H37Rv)) (P9WIL5 whole entry, looked up): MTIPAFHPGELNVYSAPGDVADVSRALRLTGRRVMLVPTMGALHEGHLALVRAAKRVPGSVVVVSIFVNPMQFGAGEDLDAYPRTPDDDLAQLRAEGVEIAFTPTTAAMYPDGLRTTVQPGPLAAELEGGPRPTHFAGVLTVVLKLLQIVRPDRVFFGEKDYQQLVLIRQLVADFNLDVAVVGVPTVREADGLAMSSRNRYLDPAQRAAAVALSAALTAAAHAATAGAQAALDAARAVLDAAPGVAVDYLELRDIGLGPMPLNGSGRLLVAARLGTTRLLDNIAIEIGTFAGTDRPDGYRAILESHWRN

Row | SMILES | inhibition
1 | N[C@@H](Cc1ccccc1)c1nnc2sc(SCc3ccccc3)nn12 | 1%
2 | CC(=O)O[C@]1(C(C)=O)CC[C@H]2[C@@H]3C=C(Cl)C4=CC(=O)CC[C@]4(C)[C@H]3CC[C@@]21C | 0%
3 | CC(=O)C(Sc1ncnc2c1nnn2-c1ccc(F)cc1)C(=O)N(C)C (stereo unspecified) | 0%
4 | CCOC(=O)c1cnc(-n2nc(C)cc2C)nc1NC(C)c1ccccc1 (stereo unspecified) | 0%
5 | CCNc1nc(N2CCOCC2)nc(N(c2ccccc2)c2ccccc2)n1 | 0%
6 | CCOC(=O)c1ccccc1NC(=O)COC(=O)C1=COCCO1 | 0%
7 | CC(CCc1ccccc1)NCc1ccncc1 (stereo unspecified) | 5%
8 | COc1cc2c(cc1OC)CN(C(=O)CSc1nc3[nH]ncc3c(=O)n1-c1ccccc1)CC2 | 2%
9 | CCOC(=O)Nc1ccc(NS(=O)(=O)c2ccc(C)cc2)cc1 | 0%
10 | CCOc1cccc(-c2nnc3sc(COc4ccc(OC)cc4)nn23)c1 | 4%
11 | COc1ccc(CCNC(=O)c2nc3ncccn3n2)cc1OC | 0%
12 | Cc1cccc2cc(COC(=O)C(C)(C)C)c(=O)[nH]c12 | 0%
13 | CC(Oc1ccccc1)C(=O)N1CCCc2ccccc21 (stereo unspecified) | 0%
14 | O=C(CCNC(=O)Cn1ccc2ccccc2c1=O)NCCN1CCN(c2ccccc2F)CC1 | 0%
15 | O=C(Nc1cccc(NC(=O)c2cccnc2)c1)c1cccnc1 | 1%
16 | Cc1ccc(CNC(=O)COC(=O)c2c(C)noc2C)cc1 | 0%
17 | Cn1c2ccccc2c2ncn(CCCN3CCOCC3)c(=O)c21 | 0%
18 | O=C(NCCCCNC(=O)c1cccnc1)c1cccnc1 | 0%
19 | CCC(c1nnnn1Cc1ccco1)N(CCc1ccccc1)Cc1cc2cccc(C)c2[nH]c1=O (stereo unspecified) | 1%
20 | O=C(c1ccc2snnc2c1)N1CCOCC1 | 3%
21 | COC(=O)c1ccc(COC(=O)c2c(C)nn(Cc3ccccc3Cl)c2Cl)o1 | 0%
